Hit rate of the full screen: of about 5,500 compounds, about 2,000 (36%) were called active. Another 18% or so got no clear call; they are omitted. Cut-off read from the data, not from the text of the source: active = normalized growth mostly below about 0.91 (no sharp cut-off); inconclusive = no clear call, values can overlap the other calls; inactive = mostly above about 0.92. The list shows a part of the results.
Experiment: chemical genetic growth profiling, strain panel (AID 1159580);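 note: tested at 20 µM; growth read once vehicle control cultures reached saturation at 30 °C; 1 = growth at the plate median or of vehicle wells; lower values mean less growth of the strain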
Conditions: growth OD
[1] = S. cerevisiae deletion strains, locus YAL013W, strain DEP1, active compounds read low
[2] = S. cerevisiae deletion strains, locus YBR229C, strain ROT2, active compounds read low
[3] = S. cerevisiae deletion strains, locus YDL101C, strain DUN1, active compounds read low
[4] = S. cerevisiae deletion strains, locus YDR150W, strain NUM1, active compounds read low
[5] = S. cerevisiae deletion strains, locus YEL061C, strain CIN8, active compounds read low
[6] = S. cerevisiae deletion strains, locus YGR078C, strain PAC10, active compounds read low
[7] = S. cerevisiae deletion strains, locus YGR229C, strain SMI1, active compounds read low
[8] = S. cerevisiae deletion strains, locus YHR030C, strain SLT2, active compounds read low
[9] = S. cerevisiae deletion strains, locus YHR087W, strain rtc3, active compounds read low
[10] = S. cerevisiae deletion strains, locus YJR043C, strain POL32, active compounds read low
[11] = S. cerevisiae deletion strains, locus YJR075W, strain HOC1, active compounds read low
[12] = S. cerevisiae deletion strains, locus YLR039C, strain RIC1, active compounds read low
[13] = S. cerevisiae deletion strains, locus YLR058C, strain SHM2 (second series), active compounds read low
[14] = S. cerevisiae deletion strains, locus YLR085C, strain ARP6, active compounds read low
[15] = S. cerevisiae deletion strains, locus YLR262C, strain YPT6, active compounds read low
[16] = S. cerevisiae deletion strains, locus YML094W, strain GIM5, active compounds read low
[17] = S. cerevisiae deletion strains, locus YMR219W, strain ESC1, active compounds read low
[18] = S. cerevisiae deletion strains, locus YMR263W, strain SAP30, active compounds read low
[19] = S. cerevisiae deletion strains, locus YNL153C, strain GIM3, active compounds read low
[20] = S. cerevisiae deletion strains, locus YNL298W, strain CLA4 (second series), active compounds read low
[21] = S. cerevisiae deletion strains, locus YNL322C, strain KRE1, active compounds read low
[22] = S. cerevisiae deletion strains, locus YNR030W, strain Alg12, active compounds read low
[23] = S. cerevisiae deletion strains, locus YOL006C, strain TOP1, active compounds read low
[24] = S. cerevisiae deletion strains, locus YPL055C, strain LGE1, active compounds read low
[25] = S. cerevisiae deletion strains, locus YPL241C, strain CIN2, active compounds read low
[26] = S. cerevisiae deletion strains, locus YPR135W, strain CTF4, active compounds read low
[27] = S. cerevisiae strains, strain wild type, active compounds read low

Measured: normalized growth

COc1cccc(-c2nc(C#N)c(N)o2)c1
active: [7] 0.938
inactive: [1] 0.987 | [2] 0.996 | [3] 0.995 | [4] 0.983 | [5] 1.02 | [6] 0.996 | [8] 0.708 | [9] 1 | [10] 0.968 | [11] 0.992 | [12] 0.945 | [13] 0.99 | [14] 0.79 | [15] 0.979 | [16] 1.01 | [17] 0.989 | [18] 0.944 | [19] 0.987 | [20] 0.946 | [21] 1.01 | [22] 0.989 | [23] 0.796 | [24] 0.966 | [25] 0.953 | [26] 0.871 | [27] 0.958

c1cc2c(cc1N=C1SCC3CCCCN13)OCO2 (configuration not stated)
inactive: [1] 1 | [2] 1.01 | [3] 1.02 | [4] 1.05 | [5] 0.991 | [6] 1.01 | [7] 0.997 | [8] 1.05 | [9] 0.995 | [10] 1.03 | [11] 1.03 | [12] 0.983 | [13] 1 | [14] 0.932 | [15] 1.12 | [16] 0.973 | [17] 1 | [18] 1.01 | [19] 1.02 | [20] 0.974 | [21] 1 | [22] 1 | [24] 0.996 | [25] 0.953 | [26] 1.05 | [27] 1

NC(=S)COc1ccccc1Cl
inactive: [1] 0.998 | [2] 0.985 | S. cerevisiae deletion strains, locus YCL061C, strain MRC1, active compounds read low 1 | [3] 1 | S. cerevisiae deletion strains, locus YDL134C, strain PPH21, active compounds read low 0.981 | [4] 0.998 | [5] 0.931 | [6] 1.03 | [8] 0.794 | [9] 1.04 | S. cerevisiae deletion strains, locus YJL187C, strain SWE1, active compounds read low 0.983 | [10] 0.994 | [11] 1.01 | S. cerevisiae deletion strains, locus YKL190W, strain CNB1, active compounds read low 0.968 | [12] 0.796 | [13] 0.982 | [15] 0.887 | [16] 0.947 | [17] 0.982 | [18] 1.01 | [19] 0.971 | [21] 0.994 | [22] 0.95 | [24] 1.04 | [25] 0.891 | [26] 0.801
active: [14] 0.624 | [20] 0.799 | [23] 0.294

Source: PubChem BioAssay AID1159580 (chemical genetic matrix, 2015)
